Source: PubChem (several laboratories)
In the library only some 2.8% were active in any assay of this set; here they are far more common.
Peg3 prom inh = Peg3 promoter-driven luciferase inhibitors, primary screen, cell-based, HeLa, luciferase luminescence | HeLa PEG-Prom luciferase reporter, overnight | inhibition, % at 20 µM | hit rate 1.7% among 360,000 | AID 588405, 2011;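 active means inhibition of at least 50% at 20 µM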
HIF-2a block = HIF-2a reporter inhibitors, primary screen, luminescence, 786-0 RCC cells; 786-0 RCC cells HIF-2a reporter, luciferase luminescence, overnight; inhibition, % at 18.8 µM; hit rate 0.72% among 360,000; AID 624352, 2012;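 active means inhibition of the luminescence signal of 40% or more relative to plate controls, in a single-dose primary screen at 18.75 µM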
MITF TRPM1 inh = inhibitors of MITF-dependent TRPM1 promoter reporter, primary screen, cell-based, SK-MEL-5, single point, luciferase; SK-MEL-5 TRPM1 promoter luciferase, 24 h; AID 488899, 2010; hit rate 0.83% among 330,000; inhibition, % at 12.5 µM;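 active means mean inhibition across replicates of 60% or more, whatever share of single replicates reaches that level; inconclusive means some that reach 60%, reason not given; inactive means mean inhibition across replicates below 60%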
KKLEB cytotox = cytotoxicity in KKLEB CF airway cells, primary screen, cytotoxicity control for CF NF-kB inhibitor project, cell-based, uHTS, fluorescence assay plates. KKLEB CF airway cells viability, ATPlite luminescence, overnight; active compounds read low; cells stimulated with P. aeruginosa culture filtrate. activity change (cytotoxicity), % at 5 µM. hit rate 0.36% among 360,000. AID 602141, 2011;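 active means corrected activity change at or below -50% at 5 µM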
CF NFkB block = inhibitors of PAF-induced NF-kB signaling, primary screen, cell-based, GFP fluorescence, uHTS | KKLEB NF-kB-GFP reporter, GFP fluorescence overnight | hit rate 0.86% among 360,000 | inhibition, % at 5 µM | AID 588850, 2011;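 active means at least 50% inhibition at 5 µM, scaled per plate between neutral and stimulator controls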;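 further: PAF is a Pseudomonas aeruginosa culture filtrate used as stimulus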
Shn3 3UTR inh = reduction of Shn3 3'UTR firefly luciferase signal, primary screen, Schnurri-3 inhibitor project, cell-based, Clone20 osteoblasts, set 2; Clone20 osteoblast Shn3 3'UTR firefly luciferase, 24 h; inhibition, % at 12.5 µM; hit rate 0.52% among 360,000;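 active means mean inhibition of at least 75% with every replicate also reaching 75%; inconclusive means mean inhibition at least 75% but some replicate below; inactive means mean inhibition below 75%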
Mdm2 MdmX conf = retested Mdm2-MdmX interaction blockers, confirmation, cell-based, luminescence, single concentration, set 2; SaOS-2 split-luciferase Mdm2/MdmX complementation; hit rate 99% among 740; inhibition, % at 8 µM; shares compounds with HIF-2a block;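 active means mean inhibition of the luminescence signal across two replicates at or above 26 percent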
Target sequence (O15151 whole entry, looked up): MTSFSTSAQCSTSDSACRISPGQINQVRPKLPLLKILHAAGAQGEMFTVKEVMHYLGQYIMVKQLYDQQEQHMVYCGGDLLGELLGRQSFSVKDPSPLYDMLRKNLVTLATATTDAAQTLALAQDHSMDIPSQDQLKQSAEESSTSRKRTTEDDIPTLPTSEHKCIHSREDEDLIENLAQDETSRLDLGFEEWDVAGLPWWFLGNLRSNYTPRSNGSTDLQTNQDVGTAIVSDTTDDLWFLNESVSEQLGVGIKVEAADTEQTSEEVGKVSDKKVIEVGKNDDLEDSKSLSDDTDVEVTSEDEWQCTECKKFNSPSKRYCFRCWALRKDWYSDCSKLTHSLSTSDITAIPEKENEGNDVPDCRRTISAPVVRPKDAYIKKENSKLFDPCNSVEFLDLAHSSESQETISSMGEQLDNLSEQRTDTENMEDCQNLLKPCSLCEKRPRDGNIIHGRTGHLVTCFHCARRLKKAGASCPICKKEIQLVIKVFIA
Target sequence (Q00987 whole entry, looked up): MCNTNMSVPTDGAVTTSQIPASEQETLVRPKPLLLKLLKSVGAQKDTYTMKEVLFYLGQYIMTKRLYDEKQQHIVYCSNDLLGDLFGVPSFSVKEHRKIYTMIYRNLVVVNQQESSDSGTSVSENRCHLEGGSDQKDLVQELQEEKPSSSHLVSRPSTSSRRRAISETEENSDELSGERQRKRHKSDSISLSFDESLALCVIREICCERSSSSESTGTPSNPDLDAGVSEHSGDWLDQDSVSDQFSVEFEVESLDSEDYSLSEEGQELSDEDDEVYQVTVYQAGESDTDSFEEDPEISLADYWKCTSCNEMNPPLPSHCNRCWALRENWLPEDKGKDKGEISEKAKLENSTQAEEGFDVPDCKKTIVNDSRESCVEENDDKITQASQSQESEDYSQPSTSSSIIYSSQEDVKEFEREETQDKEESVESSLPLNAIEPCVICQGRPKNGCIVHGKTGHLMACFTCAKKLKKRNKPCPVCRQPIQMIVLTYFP
HIF-2a inh conf = HIF-2a reporter inhibitor retest, confirmation, luminescence, 786-0 RCC cells | shares compounds with HIF-2a block | HIF-2a luciferase reporter luminescence, overnight | inhibition, % at 18.8 µM | hit rate 56% among 1,800 | AID 651580, 2012;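 active means mean inhibition across four replicates of at least 40 percent at the single tested concentration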
HIF-1a counter = HIF-1a luciferase reporter signal reduction – MiaPaCa-2 cells, single concentration, counter-screen for HIF-2a inhibitor project, confirmation; inhibition, % at 18.8 µM; shares compounds with HIF-2a block; MiaPaCa-2 HIF-1a luciferase reporter, desferoxamine, overnight; hit rate 72% among 1,800;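 active means mean inhibition of the reporter signal across four replicates at the single tested dose of 50% or more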
Numbers stand for hits; i = inactive; ? = inconclusive; nt = no result given; ! = not confirmed by another sample.

SMILES | Peg3 prom inh | HIF-2a block | MITF TRPM1 inh | KKLEB cytotox | CF NFkB block | Shn3 3UTR inh | HIF-2a inh conf | HIF-1a counter | others
NS(=O)(=O)c1ccc(CCNC(=O)CNS(=O)(=O)c2cccc(Br)c2)cc1 | i | i | i | i | i | i | nt | nt
Cc1c(C(=O)NCCCN2CCCC2=O)oc2ccc(S(=O)(=O)N3CCOCC3)cc12 | i | i | i | i | i | i | nt | nt
CC1CCC(C(C)C)C(OC(=O)Cn2c(-c3ccc(Br)cc3)[n+](C)c3ccccc32)C1 (stereo not given) | 96! | i | 91 | -57! | 54 | i | nt | nt | Mdm2 MdmX conf=103
CCOC(=O)N1CCN(C(=O)C[C@@H]2C[C@@]3(C(=O)OC)CCCCC=C3N(Cc3ccccc3)C2=O)CC1 | nt | i | nt | nt | nt | nt | nt | nt
O=C(c1ccccc1)N1CCSc2sccc2C1=O | i | 65.3 | i | i | i | i | 71.1 | i
Cc1ccccc1-n1nnnc1Sc1nnnn1-c1ccccc1 | 108.8 | 49.0 | 78.4 | -69.4 | 77.6 | i | i | 100.3 | Mdm2 MdmX conf=103.7
O=[N+]([O-])c1ccc(-c2ccc(/C=N/Nc3nc(N4CCCC4)nc(N4CCCC4)n3)o2)cc1 | i | i | 68 | -62 | i | i | nt | nt | Mdm2 MdmX conf=91
CC(C)Nc1ccc(Nc2ccnc3cc4ccccc4cc23)cc1 | 108 | 55 | 88 | i | i | i | nt | nt | Mdm2 MdmX conf=103
Cc1ccc(C(C[N+](=O)[O-])n2nc(C)cc2C)cc1 (stereo not given) | i | i | i | i | i | i | nt | nt
CCCC(NC(=O)CCc1c(C)c2cc3c4c(oc3c(C)c2oc1=O)CCCC4)C(=O)O (stereo not given) | i | 52 | i | i | i | i | 67 | 50
CCN1CCN(Cc2ccc(NC(=O)c3cc(NC(=O)c4cncc(-c5ccc(C#N)cc5)c4)cc(OC)c3)cc2C(F)(F)F)CC1 | 106 | 89! | 97 | -73! | 57! | 98 | i | 98
CCOC(=O)C(C(=O)OCC)C(C(=O)OCC)N1CCOCC1 (stereo not given) | 106.0 | 90.0 | 96.0 | i | i | i | 97.8 | 107.0
CCc1ccc(NC(=O)c2nc(S(=O)(=O)Cc3ccccc3)ncc2Cl)cc1 | 101 | 95 | 92 | -97 | 91 | 96 | 88 | 87 | Mdm2 MdmX conf=103
CCCCCc1c(C)c(C#N)c2nc3ccccc3n2c1-n1ccnc1C | i | i | i | i | i | i | nt | nt
O=C1c2ccccc2C2=Nc3ccccc3SC(c3ccc(Cl)cc3)C12 (stereo not given) | i | i | i | i | i | i | nt | nt
Cc1ccc(S(=O)(=O)CCC(=O)OCC(=O)Nc2cc(F)ccc2C)cc1 | i | i | i | i | i | i | nt | nt
CCOC(=O)C1CCCCN1C(=O)CCc1c(C)nc2ncnn2c1C (stereo not given) | i | 63 | i | i | i | i | 49 | i
CCOC(=O)c1ccccc1NC(=O)COC(=O)CCCOc1ccccc1 | i | i | i | i | i | i | nt | nt
O=C(NC12CC3CC(CC(C3)C1)C2)c1ccc([N+](=O)[O-])o1 | 84 | 65 | 63 | -78 | 94 | i | i | 96
CCOc1ccc(OCc2cccc(C(=O)N3CCOCC3)c2)cc1 | i | 65 | i | i | i | i | 77 | i
CC(=O)Nc1cncc(-c2ccccc2F)n1 | i | i | nt | i | i | i | nt | nt
c1ccc(C[C@H]2CNCCN2CCc2cccc3ccccc23)cc1 | i | i | i | i | i | i | nt | nt
Cc1ccc(N2C(=O)N(CC(=O)Nc3c(C)cc(C)cc3Cl)C(=O)C2C)cc1 (stereo not given) | i | i | i | i | i | i | nt | nt
CCNc1nc(NCC)n2c(SCC(=O)N(CC)C3CCCCC3)nnc2n1 | i | i | i | i | i | i | nt | nt
COC(=O)Cn1ccc(-c2ccc(Cl)cc2)c(C#N)c1=O | i | 57 | i | i | i | i | i | i
SMILES | Peg3 prom inh | HIF-2a block | MITF TRPM1 inh | KKLEB cytotox | CF NFkB block | Shn3 3UTR inh | HIF-2a inh conf | HIF-1a counter | others
Cc1ccc(C(=O)C(C)OC(=O)Cn2cnc3c2c(=O)n(C)c(=O)n3C)cc1 (stereo not given) | i | i | i | i | i | i | nt | nt
COc1ccc(/C=C(\NC(=O)c2ccco2)C(=O)N2CCCCC2)cc1 | i | i | i | i | i | i | nt | nt
Cc1cc(C)cc(N(CCC#N)C(=O)COC(=O)C2CCN(S(=O)(=O)c3ccc(C)c(C)c3)CC2)c1 | i | i | i | i | i | i | nt | nt
CCOC(=O)CSCc1nc(-c2ccc(Cl)cc2)oc1C | i | 50 | i | i | i | i | 54 | i
CCc1ccc(-c2nc(CSCC(=O)NCc3ccco3)c(C)o2)cc1 | i | 40 | i | i | i | i | 44 | i
NC(N)=N/N=C/c1ccc(OCc2ccccc2Cl)cc1 | 102.8 | 93.0 | i | i | i | i | i | 106.5
O=c1[nH]c2ccc(Br)cc2c(=O)o1 | i | 44 | nt | i | i | i | 45 | i
CC(C)(C)[C@H](N)C(=O)N[C@H]1CCC2C3CC=C4C[C@@H](O)CC[C@]4(C)C3CC[C@@]21C (stereo not given in full) | 96 | 94 | 76 | -68 | i | i | i | 105 | Mdm2 MdmX conf=103
CC1CCCC(C)N1C(=O)CSc1ncccn1 (stereo not given) | i | i | i | i | i | i | nt | nt
O=C(NCCC1CCCCN1S(=O)(=O)c1ccc(F)cc1)C(=O)NCc1ccncc1 (stereo not given) | i | 43 | i | i | i | i | i | i
COc1cc(OC)cc(-c2cc3nc(C)c(CCC(=O)O)c(C)n3n2)c1 | i | 82 | nt | i | i | i | 90 | 86
CC1CC(C)C(=NNC(N)=O)C(C(O)CC2CCC(=O)NC2=O)C1 (stereo not given) | i | 49 | i | i | 54 | i | i | i
COc1ccccc1N1C(=O)C=C(Sc2nc(C)cc(C)n2)C1=O | 87 | 58 | nt | i | i | i | 63 | i
